The text below walks through data of PubChem BioAssay.

Structures are written as SMILES.

This test in a line: MM1S cell viability effects, profiling panel, calcein-AM fluorescence, 48 h, basal (AID 1165).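 Further: viability of MM1S multiple myeloma cells under basal unstimulated conditions; test concentration not given here.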 The conditions noted are these: higher = more signal.
For `Cc1ccc(S(=O)(=O)N2[C@@H](c3ccccc3)C(C(=O)O)=C[C@H]2C(C)(C)C)cc1`, the z-score was 0.611. As for `C=C1C(=O)C=C2CN(C(=O)c3ccccc3)[C@@](Cc3ccc(F)cc3)(C(=O)OC)[C@@H]12`, the figure is -3.36; as for `COC(=O)[C@@]1(Cc2ccc(F)cc2)[C@H]2c3cc(C(=O)N4CCCC4)n(CCc4c[nH]c5cc(F)ccc45)c3C[C@H]2CN1C(=O)c1ccccc1`, -0.234; as for `CCCCN1CC=CC23O[C@@H]4C=CCCOC(=O)C4[C@H]2C(=O)N(CCO)[C@@H]3C1=O` (stereo not given in full), 0.303. As for `Cc1ccc(S[C@]2(C(=O)NC3CC3)CC(=O)N(C3Cc4ccccc4C3)[C@@H]2c2ccc(CO)cc2I)cc1`, the figure is -2.21; as for `C=CCOC(=O)[C@H]1[C@@H]2C(=O)O[C@@H](c3ccccc3)[C@@H](c3ccccc3)N2[C@@H](c2ccc(OCCOC(=O)[C@H]3C[C@H]4C(=O)NCC(=O)N4[C@H]3c3cccc(OCCO)c3)cc2)[C@]12C(=O)Nc1ccc(I)cc12`, -0.223.

In the case of `CC1(C)OB(/C=C\CC(OC(=O)c2ccncc2)c2ccccc2)OC1(C)C` (stereo not given), the z-score is -0.475. Under `CC[C@@H](O[Si](C#C[Si](C(C)C)(C(C)C)C(C)C)(C(C)C)C(C)C)c1cn([C@H](CO)Cc2ccccc2)nn1` stands 0.297. As for `C=C[C@H](OC)[C@@H](O)c1ccc(OC)c(O)c1`, the figure is -0.166; as for `CC(C)(C)OC(=O)CC[C@@]1(C(N)=O)N=C(c2ccc(OCCCO)cc2)O[C@@H]1c1ccccc1CN=[N+]=[N-]`, 0.0855; as for `COCCOC(=O)N1C(=O)[C@@]2(c3cc(C#CCNC(N)=O)ccc31)[C@H](c1ccc(O)cc1)N1[C@H](c3ccccc3)[C@H](c3ccccc3)OC(=O)[C@H]1[C@@H]2C(=O)N1CCc2cc(OC)c(OC)cc2C1`, -0.72. For `COc1cc2c(cc1O)C(C)N(Cc1sc3ccccc3c1Cl)CC2` (stereo not given), the z-score was 0.141. Under `COCCOC(=O)N1C(=O)[C@@]2(c3cc(C#CCC(C(=O)OC)C(=O)OC)ccc31)[C@H](C(N)=O)[C@H]1C(=O)O[C@H](c3ccccc3)[C@H](c3ccccc3)N1[C@@H]2c1ccccc1OCCO` stands -2.97. Under `C[C@H]1C2[C@H](Cc3ccccc3)NC(=O)[C@]23C(=O)N[C@@H](Cc2ccccc2)C(=O)N2CCC[C@H]2C(=O)NC/C=C/CC/C=C/C3[C@@H]2O[C@]12C` (stereo not given in full) stands -0.132; under `C[C@@]1([C@@H](NS(=O)(=O)c2cccc3cccnc23)c2ccc(-c3ccccc3)cc2)C[C@H]1C1CCCCC1`, -1.28; under `COc1ccc(CCNC(=O)[C@@H]2c3ccccc3C(=O)N(Cc3cc(F)cc(C(F)(F)F)c3)[C@H]2c2ccc(CO)cc2)cc1`, -0.696.

Turning to `C=CC[C@H](O)c1ccc(O)c(F)c1`, the z-score is -0.229.

Take `CC(C)N1CC=CC23O[C@@H]4/C=C\CCCOC(=O)C4[C@H]2C(=O)N(C(C)CO)[C@@H]3C1=O` (stereo not given in full): the z-score was 0.967. Take `C=CCOC(=O)[C@@H]1[C@H]2C(=O)O[C@H](c3ccccc3)[C@H](c3ccccc3)N2[C@H](c2ccc(OCCOC(=O)[C@H]3C[C@H]4C(=O)N[C@@H](CCCCN(C)C)C(=O)N4[C@H]3c3cccc(OCCO)c3)cc2)[C@@]12C(=O)Nc1ccccc12`: the z-score was 0.293.

Turning to `COCCOC(=O)N1C(=O)[C@@]2(c3cc(C#CC4=CCCCC4)ccc31)[C@H](C(=O)N1CCCCCCC1)[C@H]1C(=O)O[C@H](c3ccccc3)[C@H](c3ccccc3)N1[C@@H]2c1ccccc1OCCO`, the z-score is -0.99. As for `CCCCCN1CC=CC23O[C@@H]4/C=C\CCCOC(=O)C4[C@H]2C(=O)N(CCO)[C@@H]3C1=O` (stereo not given in full), the figure is 1.59; as for `CC(C)N1C(=O)[C@@]2(Cc3ccccc31)c1ccccc1C(=O)N(Cc1ccccc1)[C@H]2c1ccc(CO)cc1`, -0.436; as for `C=C(CC1([C@@H](NP(=O)(c2ccccc2)c2ccccc2)[C@H]2C[C@@H]2CCCC)CC1)c1cccc(OC)c1`, -3.47. Under `CC[C@@H](O[Si](C#C[Si](C(C)C)(C(C)C)C(C)C)(C(C)C)C(C)C)c1cn(Cc2cccc(Cl)c2)nn1` stands 0.534; under `COCCCNC(=O)[C@]1(Cc2ccccc2CN=[N+]=[N-])N=C(c2ccc(OCCCO)cc2)O[C@@H]1c1ccccc1N=[N+]=[N-]`, -2.96. Under `COc1ccc([Si](C)(C)[C@H]2[C@H](CC(=O)N(CCO)Cc3ccccc3)O[C@@]3(C(=O)N(Cc4cccc(N5CCCCC5=O)c4)c4ccccc43)[C@@H]2C)cc1` stands -0.391; under `C=C(/C=C\CNS(=O)(=O)c1ccc(C)cc1)[C@H](O)[C@H]1CCCN1S(=O)(=O)c1ccccc1[N+](=O)[O-]`, -3.14; under `[N-]=[N+]=NCc1ccccc1[C@H]1OC(c2ccc(OCCCO)cc2)=N[C@@]1(Cc1ccccc1N=[N+]=[N-])C(N)=O`, -1.84. With `C=CCN1C(=O)[C@@]2(O[C@@H](CCO)[C@H]([Si](C)(C)c3ccc(OC)cc3)[C@H]2C)c2cc(N3CCCCC3=O)ccc21`, the z-score is -2.69. As for `Cc1ccc(S[C@]2(C(=O)NCc3ccccc3)CC(=O)N(Cc3ccccc3C(F)(F)F)[C@@H]2c2ccc(CO)cc2I)cc1`, the figure is -2.39.

Regarding `C=C[C@H](C)[C@@H](OC(=O)Nc1ccc(SC)cc1)c1ccc(OCCO)cc1`, the z-score was -1.69. As for `CN(C)C(=O)[C@]1(CCS(=O)(=O)c2ccccc2)N=C(c2ccc(OCCCO)cc2)O[C@@H]1c1ccccc1CN=[N+]=[N-]`, the figure is -1.29; as for `COC(=O)[C@]1(Cc2ccccc2N=[N+]=[N-])N=C(c2ccc(OCCCO)cc2)O[C@@H]1c1ccccc1CN=[N+]=[N-]`, -3.59; as for `COc1cccc(C)c1NC(=O)O[C@H]1[C@H](OC(=O)Nc2ccccc2)[C@@H](OC(=O)Nc2ccccc2)[C@@H](OC)O[C@@H]1CO`, -2.59. Under `COCCCNC(=O)[C@@]1(c2ccc([N+](=O)[O-])cc2)CC(=O)N(C2CCCCC2)[C@@H]1c1ccc(CO)cc1I` stands -1.41.
